From PubChem BioAssay AID1159580 (chemical genetic matrix, 2015)
Screen size: about 5,500 compounds; about 2,000 (36%) were called active. Inconclusive results (about 18%) are left out. The list shows a part of the results. Values without a mark were called inactive. No stated cut-off is given here; in the data, active means normalized growth mostly below about 0.91 (no sharp cut-off); inconclusive means no clear call, values can overlap the other calls; inactive means mostly above about 0.92.

Assay: chemical genetic growth profiling, strain panel (AID 1159580);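 further: tested at 20 µM; growth read once vehicle control cultures reached saturation at 30 °C; 1 = growth at the plate median or of vehicle wells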
Settings: growth OD

For `N#Cc1c(Cl)c(Cl)c(Cl)c(C#N)c1Cl`, the normalized growth (S. cerevisiae deletion strains, locus YJR075W, strain HOC1, stronger effect = lower value) was 0.999, the normalized growth (S. cerevisiae deletion strains, locus YKL009W, strain mrt4, stronger effect = lower value) was 0.976 and the normalized growth (S. cerevisiae deletion strains, locus YKL068W, stronger effect = lower value) was 0.989. For the same molecule, the normalized growth (S. cerevisiae deletion strains, locus YKL085W, strain MDH1 (second series), stronger effect = lower value) was 0.989, the normalized growth (S. cerevisiae deletion strains, locus YKL085W, strain MDH1, stronger effect = lower value) was 0.989 and the normalized growth (S. cerevisiae deletion strains, locus YKL160W, strain elf1, stronger effect = lower value) was 0.0734 (active). For the same molecule, the normalized growth (S. cerevisiae deletion strains, locus YKL190W, strain CNB1, stronger effect = lower value) was 1.01, the normalized growth (S. cerevisiae deletion strains, locus YKR001C, strain vps1, stronger effect = lower value) was 0.983 and the normalized growth (S. cerevisiae deletion strains, locus YKR026C, strain gcn3, stronger effect = lower value) was 0.0728 (active). The normalized growth (S. cerevisiae deletion strains, locus YKR091W, strain srl3, stronger effect = lower value) was 0.0738 (active), the normalized growth (S. cerevisiae deletion strains, locus YLL001W, strain dnm1, stronger effect = lower value) was 0.0739 (active) and the normalized growth (S. cerevisiae deletion strains, locus YLL026W, stronger effect = lower value) was 0.068 (active). The normalized growth (S. cerevisiae deletion strains, locus YLL041C, strain sdh2, stronger effect = lower value) was 0.0683 (active), the normalized growth (S. cerevisiae deletion strains, locus YLR027C, strain aat2, stronger effect = lower value) was 0.072 (active) and the normalized growth (S. cerevisiae deletion strains, locus YLR039C, strain RIC1, stronger effect = lower value) was 1. For the same molecule, the normalized growth (S. cerevisiae deletion strains, locus YLR058C, strain SHM2, stronger effect = lower value) was 0.994, the normalized growth (S. cerevisiae deletion strains, locus YLR102C, strain apc9, stronger effect = lower value) was 0.981 and the normalized growth (S. cerevisiae deletion strains, locus YLR113W, strain HOG1, stronger effect = lower value) was 0.153 (active). For the same molecule, the normalized growth (S. cerevisiae deletion strains, locus YLR221C, strain rsa3, stronger effect = lower value) was 0.0754 (active), the normalized growth (S. cerevisiae deletion strains, locus YLR258W, strain gsy2, stronger effect = lower value) was 0.0732 (active) and the normalized growth (S. cerevisiae deletion strains, locus YLR262C, strain YPT6 (second series), stronger effect = lower value) was 0.0948 (active). For the same molecule, the normalized growth (S. cerevisiae deletion strains, locus YLR262C, strain YPT6, stronger effect = lower value) was 1.02, the normalized growth (S. cerevisiae deletion strains, locus YLR268W, strain sec22, stronger effect = lower value) was 0.998 and the normalized growth (S. cerevisiae deletion strains, locus YLR320W, strain mms22, stronger effect = lower value) was 0.0991 (active). The normalized growth (S. cerevisiae deletion strains, locus YLR330W, strain CHS5, stronger effect = lower value) was 0.996, the normalized growth (S. cerevisiae deletion strains, locus YLR342W, strain FKS1 (second series), stronger effect = lower value) was 0.993 and the normalized growth (S. cerevisiae deletion strains, locus YLR342W, strain FKS1, stronger effect = lower value) was 0.0799 (active). For the same molecule, the normalized growth (S. cerevisiae deletion strains, locus YLR357W, strain rsc2, stronger effect = lower value) was 0.146 (active), the normalized growth (S. cerevisiae deletion strains, locus YLR370C, strain arc18, stronger effect = lower value) was 0.0758 (active) and the normalized growth (S. cerevisiae deletion strains, locus YLR371W, strain rom2, stronger effect = lower value) was 0.975. The normalized growth (S. cerevisiae deletion strains, locus YLR384C, strain iki3, stronger effect = lower value) was 0.0759 (active), the normalized growth (S. cerevisiae deletion strains, locus YLR418C, strain cdc73, stronger effect = lower value) was 0.995 and the normalized growth (S. cerevisiae deletion strains, locus YML016C, strain PPZ1, stronger effect = lower value) was 0.998. The normalized growth (S. cerevisiae deletion strains, locus YML032C, strain rad52, stronger effect = lower value) was 0.968, the normalized growth (S. cerevisiae deletion strains, locus YML120C, strain ndi1, stronger effect = lower value) was 0.0696 (active) and the normalized growth (S. cerevisiae deletion strains, locus YML124C, strain tub3, stronger effect = lower value) was 0.984. For the same molecule, the normalized growth (S. cerevisiae deletion strains, locus YMR058W, strain fet3, stronger effect = lower value) was 0.074 (active), the normalized growth (S. cerevisiae deletion strains, locus YMR078C, strain ctf18, stronger effect = lower value) was 0.969 and the normalized growth (S. cerevisiae deletion strains, locus YMR125W, strain sto1, stronger effect = lower value) was 0.0959 (active). The normalized growth (S. cerevisiae deletion strains, locus YMR129W, stronger effect = lower value) was 0.0707 (active), the normalized growth (S. cerevisiae deletion strains, locus YMR205C, strain PFK2, stronger effect = lower value) was 0.111 (active) and the normalized growth (S. cerevisiae deletion strains, locus YMR223W, strain ubp8, stronger effect = lower value) was 0.975. For the same molecule, the normalized growth (S. cerevisiae deletion strains, locus YMR231W, strain pep5, stronger effect = lower value) was 0.0788 (active), the normalized growth (S. cerevisiae deletion strains, locus YMR263W, strain SAP30, stronger effect = lower value) was 1 and the normalized growth (S. cerevisiae deletion strains, locus YMR307W, strain GAS1, stronger effect = lower value) was 0.902. The normalized growth (S. cerevisiae deletion strains, locus YNL067W, strain RPL9B, stronger effect = lower value) was 1, the normalized growth (S. cerevisiae deletion strains, locus YNL071W, strain lat1, stronger effect = lower value) was 0.0711 (active) and the normalized growth (S. cerevisiae deletion strains, locus YNL128W, strain TEP1, stronger effect = lower value) was 0.997. For the same molecule, the normalized growth (S. cerevisiae deletion strains, locus YNL153C, strain GIM3, stronger effect = lower value) was 1.01, the normalized growth (S. cerevisiae deletion strains, locus YNL183C, strain NPR1, stronger effect = lower value) was -0.00756 (active) and the normalized growth (S. cerevisiae deletion strains, locus YNL209W, strain ssb2, stronger effect = lower value) was 0.0719 (active). The normalized growth (S. cerevisiae deletion strains, locus YNL233W, strain BNI4, stronger effect = lower value) was 1, the normalized growth (S. cerevisiae deletion strains, locus YNL248C, strain rpa49, stronger effect = lower value) was 0.0922 (active) and the normalized growth (S. cerevisiae deletion strains, locus YNL250W, strain rad50, stronger effect = lower value) was 0.98. For the same molecule, the normalized growth (S. cerevisiae deletion strains, locus YNL271C, strain bni1, stronger effect = lower value) was 0.974, the normalized growth (S. cerevisiae deletion strains, locus YNL298W, strain CLA4, stronger effect = lower value) was 0.971 and the normalized growth (S. cerevisiae deletion strains, locus YNL307C, strain MCK1, stronger effect = lower value) was 0.981. For the same molecule, the normalized growth (S. cerevisiae deletion strains, locus YNL322C, strain KRE1 (second series), stronger effect = lower value) was 0.0768 (active), the normalized growth (S. cerevisiae deletion strains, locus YNL322C, strain KRE1, stronger effect = lower value) was 0.997 and the normalized growth (S. cerevisiae deletion strains, locus YNR049C, strain mso1, stronger effect = lower value) was 0.0681 (active). It also gave a normalized growth (S. cerevisiae deletion strains, locus YNR052C, strain pop2, stronger effect = lower value) of 0.978, a normalized growth (S. cerevisiae deletion strains, locus YOL006C, strain TOP1, stronger effect = lower value) of 1.01 and a normalized growth (S. cerevisiae deletion strains, locus YOL012C, strain htz1) of 1.56. The normalized growth (S. cerevisiae deletion strains, locus YOL147C, strain pex11, stronger effect = lower value) was 0.989, the normalized growth (S. cerevisiae deletion strains, locus YOR001W, strain rrp6, stronger effect = lower value) was 0.0917 (active) and the normalized growth (S. cerevisiae deletion strains, locus YOR061W, strain CKA2, stronger effect = lower value) was 1.01. The normalized growth (S. cerevisiae deletion strains, locus YOR069W, strain VPS5, stronger effect = lower value) was 0.999, the normalized growth (S. cerevisiae deletion strains, locus YOR070C, strain gyp1, stronger effect = lower value) was 0.0717 (active) and the normalized growth (S. cerevisiae deletion strains, locus YOR080W, strain dia2, stronger effect = lower value) was 0.0799 (active). For the same molecule, the normalized growth (S. cerevisiae deletion strains, locus YOR083W, strain WHI5, stronger effect = lower value) was 0.0798 (active), the normalized growth (S. cerevisiae deletion strains, locus YOR106W, strain vam3, stronger effect = lower value) was 0.0853 (active) and the normalized growth (S. cerevisiae deletion strains, locus YOR136W, strain idh2, stronger effect = lower value) was 0.977. The normalized growth (S. cerevisiae deletion strains, locus YOR144C, strain elg1, stronger effect = lower value) was 0.981, the normalized growth (S. cerevisiae deletion strains, locus YOR184W, strain ser1, stronger effect = lower value) was 0.965 and the normalized growth (S. cerevisiae deletion strains, locus YOR231W, strain MKK1, stronger effect = lower value) was 0.13 (active). For the same molecule, the normalized growth (S. cerevisiae deletion strains, locus YOR265W, strain rbl2, stronger effect = lower value) was 0.0688 (active), the normalized growth (S. cerevisiae deletion strains, locus YOR270C, strain vph1, stronger effect = lower value) was 0.122 (active) and the normalized growth (S. cerevisiae deletion strains, locus YOR290C, strain snf2, stronger effect = lower value) was 0.0764 (active). For the same molecule, the normalized growth (S. cerevisiae deletion strains, locus YOR316C, strain cot1, stronger effect = lower value) was 0.984, the normalized growth (S. cerevisiae deletion strains, locus YPL051W, strain arl3, stronger effect = lower value) was 0.0808 (active) and the normalized growth (S. cerevisiae deletion strains, locus YPL055C, strain LGE1, stronger effect = lower value) was 1.01. For the same molecule, the normalized growth (S. cerevisiae deletion strains, locus YPL078C, strain atp4, stronger effect = lower value) was 0.081 (active), the normalized growth (S. cerevisiae deletion strains, locus YPL106C, strain sse1, stronger effect = lower value) was 0.126 (active) and the normalized growth (S. cerevisiae deletion strains, locus YPL240C, strain hsp82, stronger effect = lower value) was 0.0722 (active). The normalized growth (S. cerevisiae deletion strains, locus YPL241C, strain CIN2, stronger effect = lower value) was 1, the normalized growth (S. cerevisiae deletion strains, locus YPL256C, strain CLN2, stronger effect = lower value) was 0.186 (active) and the normalized growth (S. cerevisiae deletion strains, locus YPR119W, strain clb2, stronger effect = lower value) was 0.985. For the same molecule, the normalized growth (S. cerevisiae deletion strains, locus YPR141C, strain kar3, stronger effect = lower value) was 0.978, the normalized growth (S. cerevisiae deletion strains, locus YPR163C, strain tif3, stronger effect = lower value) was 0.98 and the normalized growth (S. cerevisiae deletion strains, locus YPR167C, strain met16, stronger effect = lower value) was 0.989. The normalized growth (S. cerevisiae deletion strains, strain wtn01, stronger effect = lower value) was 0.99 and the normalized growth (S. cerevisiae strains, strain wild type, stronger effect = lower value) was 0.997.
